Bioassay records (PubChem BioAssay)
Sampled rows, rich in hits. Any-hit rate of the full collection: about 10%.
G9a block – G9a (human) methyltransferase inhibition | G9a H3K9 monomethylation, AlphaScreen, 2 h | Potency, µM (top dose mostly 102 µM), for inactives: at the top dose activity, negative = inhibition, usual class: inhibitors | hit rate 8.8% among 350,000; note: % is set by controls: 0 for no effect and ±100 for the full control effect; nearly all actives have a fitted effect of over 75% in size
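Readings reflect AlphaScreen signal from monomethyl-H3K9 antibody detection. HMT at 20 nM; substrate b-H3K9 500 nM; cofactor SAM 20 uM; 2 h RT reaction; compounds tested as titrations in qHTS with 15 min preincubation.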
HP1b chromo inh – blocks HP1-beta chromodomain binding to methylated histone tails; AlphaScreen HP1-beta / biotin-H3K9me3 peptide binding; P83916; hit rate 0.56% among 390,000; Potency, µM (series often up to 114 µM), inactives show at the top dose activity change, negative = inhibition, hits mostly inhibitors; AID 540317; note: nearly all actives have a fitted effect of over 70% in size
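HP1-beta protein (50 nM final) preincubated 30 min at room temperature with biotinylated H3(1-18)K9me3 peptide (50 nM) in PBS pH 7.4, 0.01% Tween-20, then compound added for 30 min. AlphaScreen streptavidin donor/nickel chelate acceptor beads (10 ug/mL final), 30 min dark, luminescence read.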
JMJD2A Tudor inh – blocks the human JMJD2A Tudor domain; AlphaScreen JMJD2A-Tudor / H3K4me3 peptide binding; hit rate 4.4% among 390,000; O75164; Potency, µM (series often up to 114 µM), for the others: at the top dose activity change, negative = inhibition, hits mostly inhibitors; AID 504339; note: % is set by controls: 0 for no effect and ±100 for the full control effect; nearly all actives have a fitted effect of over 50% in size
Target sequence (O75164 whole entry, looked up, the tested form may be a part): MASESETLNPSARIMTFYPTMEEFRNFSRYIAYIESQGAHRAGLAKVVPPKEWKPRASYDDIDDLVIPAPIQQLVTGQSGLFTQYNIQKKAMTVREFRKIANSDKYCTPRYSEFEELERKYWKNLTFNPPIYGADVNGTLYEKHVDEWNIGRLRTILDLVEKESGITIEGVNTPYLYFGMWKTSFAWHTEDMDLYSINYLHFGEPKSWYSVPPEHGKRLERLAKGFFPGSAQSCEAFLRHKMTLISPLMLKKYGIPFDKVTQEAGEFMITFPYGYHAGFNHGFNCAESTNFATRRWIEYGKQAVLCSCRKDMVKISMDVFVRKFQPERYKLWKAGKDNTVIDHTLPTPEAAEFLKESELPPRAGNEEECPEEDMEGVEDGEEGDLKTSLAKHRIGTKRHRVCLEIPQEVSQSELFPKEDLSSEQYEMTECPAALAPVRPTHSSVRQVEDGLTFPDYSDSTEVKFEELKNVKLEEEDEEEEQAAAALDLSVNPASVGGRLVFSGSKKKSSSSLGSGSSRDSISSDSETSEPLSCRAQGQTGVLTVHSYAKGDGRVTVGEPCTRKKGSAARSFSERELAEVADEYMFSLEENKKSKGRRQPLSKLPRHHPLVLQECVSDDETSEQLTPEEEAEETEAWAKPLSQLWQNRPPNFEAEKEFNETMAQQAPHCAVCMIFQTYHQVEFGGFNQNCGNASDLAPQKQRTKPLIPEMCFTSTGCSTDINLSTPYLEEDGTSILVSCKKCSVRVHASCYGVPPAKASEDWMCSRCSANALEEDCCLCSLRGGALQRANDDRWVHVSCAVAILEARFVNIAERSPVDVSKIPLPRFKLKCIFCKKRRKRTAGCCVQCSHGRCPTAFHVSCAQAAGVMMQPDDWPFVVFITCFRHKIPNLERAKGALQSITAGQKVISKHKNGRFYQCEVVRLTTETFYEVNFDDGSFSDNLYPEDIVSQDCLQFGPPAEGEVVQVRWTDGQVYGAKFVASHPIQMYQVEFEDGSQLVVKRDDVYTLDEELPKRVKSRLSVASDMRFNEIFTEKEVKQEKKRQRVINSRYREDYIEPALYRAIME
BAZ2B inh – inhibitors of human BAZ2B bromodomain; Potency, µM (top dose mostly 114 µM), inactives show at the highest dose activity change, negative = inhibition, usual class: inhibitors; AlphaScreen BAZ2B-H3K14Ac peptide displacement; Q9UIF8; hit rate 4.4% among 360,000; note: % is set by controls: 0 for no effect and ±100 for the full control effect; nearly all actives have a fitted effect of over 60% in size
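AlphaScreen luminescence quantifies BAZ2B engagement of H3K14Ac peptide; the protein and biotinylated peptide are both at 50 nM final, buffer PBS pH 7.4 with 0.01% Tween-20, all steps at room temperature.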
GLS inh – blocks human kidney-isoform glutaminase activity; O94925; GLS enzymatic activity, qHTS titration; Potency, µM (highest dose often 45.5 µM), for the others: at the highest dose activity change, negative = inhibition, usual class: inhibitors; hit rate 0.21% among 410,000; AID 624170; note: % is set by controls: 0 for no effect and ±100 for the full control effect
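hKGA; 45 mM KH2PO4 pH 8.2 + 0.02% Tween-20; cpd via pin tool; 1 mM Gln soln; GluOx/HRP/Amplex Red; RT 30 min; fluor. t0 & final.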
The depositor's hits bear a star; ? = inconclusive; . = no result given; ! = repeats disagree; [ ] = another dose, or the depositor's remark. Calls come from the whole dose curve; as a rule, active = well fitted curve in the direction sought with a large enough effect; inconclusive = small, poorly fitted or top-dose-only effect, or another doubt; inactive = no such curve, though single readings can be large; an effect the other way counts as inactive or inconclusive. Potency is the fitted concentration of half-maximal effect.

SMILES	G9a block	HP1b chromo inh	JMJD2A Tudor inh	BAZ2B inh	GLS inh
Cc1cc2[nH]c3c(c[n+](C)c4ccccc34)c2cc1C	17.8µM*	22.0%	-6.8%	?	-14.1%
CCOC(=O)Cc1csc(N/C(=N/S(=O)(=O)c2ccc(Cl)cc2)c2ccccc2)n1	?	?	?	-29.3%	1.7%
C[C@]12CCC(=O)C[C@@H]1CC[C@@H]1[C@@H]2CC[C@]2(C)[C@@H](C(=O)COC(=O)CCC(=O)O)CC[C@@H]12	23.7%	39.8%	-10.3%	1.5%	0.6%
C/C(=N/NC(=O)c1cccs1)c1c(C)[nH]n(-c2nc3ccccc3s2)c1=O	26.3%[59 µM]	23.7%	-21.3%	6.0%	46.9%
O=C(COc1ccc(F)cc1)Nc1cc(Cl)ccc1-n1cncn1	56.2µM*	12.0%	-11.0%	8.8%	-10.2%
CSc1ccc(-c2nc(O)c3cnccn23)cc1	39.8µM*	20.1%	-10.4%	-23.2%	0.0%
O=C(Oc1cc(-c2ccccc2)no1)c1ccc(Cl)cc1	79.4µM*	23.4%	-28.1%[11.4 µM]	?	27.4%
Cc1cc(CSc2ccccc2)ccc1NC(=O)c1ccc(Br)cc1	44.1%[59 µM]	23.2%	-10.7%	10.3%	-5.4%
CSc1cccc(Nc2cc(C(=O)NCCCN(Cc3ccccc3)C(C)C)c3ccccc3n2)c1	5.5%[59 µM]	24.4%	-16.7%	4.8%	8.3%
Cc1cccc(CN2CCN(C(=O)c3cccc4ccccc34)CC2)c1	22.7%[0.501 µM]	?	2.24µM*	56.2µM*	-11.5%
Cc1cccc(Nc2sc(C(=O)c3ccc(Cl)cc3)c(N)c2C(N)=O)c1	1.3%[59 µM]	8.1%	-20.3%	?	0.2%
Cc1nc(SCC(=O)Nc2nc3ccccc3s2)n[nH]1	79.4µM*	32.6%	-7.6%	-1.4%	4.9%
Clc1ccc(OCc2nc(-c3ccccn3)no2)c(Br)c1	1.5%	56.6%	2.1%	4.9%	-5.8%
Cc1nc(-c2ccc(NC(=O)/C=C\C(=O)O)cc2)cs1	35.5µM*	-31.2%	?	-23.0%	0.0%
COCCNC(=O)CCCCCn1c(=S)[nH]c2ccccc2c1=O	15.6%[12.7 µM]	52.7%	?	0.7%	.
Cc1ccc(N2NC(=O)/C(=C/c3ccc(-c4ccc(Cl)c(C(=O)O)c4)o3)C2=O)cc1C	?	-2.7%	-24.1%	?	?
CCOC(=O)c1cnc2ccccc2c1Nc1ccc(N2CCOCC2)cc1	?	-14.1%	?	?	1.7%
Cc1ccc(CC(=O)Nc2nc3c(s2)CCCC3)cc1	50.1µM*	9.7%	-26.5%	-33.2%	7.7%
Cc1c(OCc2nn[nH]n2)ccc2c(-c3ccccc3)cc(=O)oc12	50.1µM*	31.1%	-3.7%	5.9%	52.0%
Cc1ccc2cc(C(c3nnnn3C3CCCC3)N3CCN(c4ccc(F)cc4)CC3)c(=O)[nH]c2c1 (stereo unspecified)	11.2µM*	15.2%	-7.9%	-8.5%	-1.9%
CC(C)(C)C(=O)N1CCN(c2ccc(NC(=O)c3ccco3)cc2)CC1	5.0%	0.0%	-7.6%	-13.7%	40.7%
Cn1c(=O)n(C)c2cc(/C=C3/SC(=O)N(CC(=O)N4CCOCC4)C3=O)ccc21	-1.6%	14.3%	-2.4%	50.1µM*	-20.0%
OCn1ncn(-c2ccccc2)c1=S	?	18.5%	35.5µM*	-12.2%	15.7%
COc1ccc(CNC(=S)Nc2ccc3nc(N4CCN(C)CC4)cc(C)c3c2)cc1	44.7µM*	-10.2%	?	?	-0.6%
COc1ccccc1/C=C\C(=O)NCC(=O)N/N=C(/C)c1cccc([N+](=O)[O-])c1	79.4µM*	52.9%	-7.0%	3.5%	-18.6%
SMILES	G9a block	HP1b chromo inh	JMJD2A Tudor inh	BAZ2B inh	GLS inh
CN(C)CCOCCOc1ccc(Cl)cc1C(C)(C)C	8.91µM*	?	3.16µM*	50.1µM*	-8.9%
O=C(COc1ccccc1[N+](=O)[O-])N/N=C/C=C/c1ccco1	39.8µM*	18.7%	-12.6%[57.1 µM]	-38.1%	0.1%
O=C(COC(=O)/C=C/c1ccc(Br)o1)Nc1ccc2[nH]c(=O)[nH]c2c1	35.5µM*	.	.	?	.
COc1ccc(-n2c(C)cc(C(=O)CN3C(=O)c4ccccc4C3=O)c2C)cc1	1.4%[59 µM]	11.1%	-28.2%	-35.3%	-1.8%
CCOc1ccc2c(c1)nc(C)n2C	.	21.8%	-9.0%	-6.9%	6.7%
N#C/C(C(=O)N1CCCCC1)=C1\Nc2ccccc2S1	?	3.8%	-26.1%	-1.4%	8.9%
CCC1=[N+](CC(=O)c2ccc(Br)cc2)CCn2c(C)ccc21	31.6µM*	25.2%	?	-37.7%	-17.0%
Cc1ccccc1OCCSc1nc(C)c(Cc2ccccc2)c(=O)[nH]1	-23.3%[59 µM]	31.7%	-13.5%	-5.9%	0.7%
COc1ccc(N2CCN(CC(=O)Nc3cc(C)cc(C)c3)CC2)cc1	79.4µM*	-19.6%	?	?	2.1%
O=C(O)/C=C\C(=O)Nc1ccc(N2CCN(c3ccc(Cl)c(Cl)c3)CC2)cc1	31.6µM*	?	39.8µM*	31.6µM*	27.4%
COc1ccc(C(=O)N=C2SC3CS(=O)(=O)CC3N2c2ccccc2)cc1OC (stereo unspecified)	18.8%	32.8%	-30.8%	2.0%	-11.9%
C#CCOCCOCCOCCNc1nc(N2CCN(C(=O)CCCCCCCCCCNC(=O)[C@H](CCCCN)n3cc(CCO)nn3)CC2)nc(N2CCN(C(=O)CCCCCCCCCCNC(=O)[C@H](CCCN=C(N)N)n3cc(C[C@@H](C)CC)nn3)CC2)n1	24.4%[2.33 µM]	?	44.7µM*	50.1µM*	?
CC1=NN(c2nc(-c3ccc(C)cc3)cs2)C(=O)C1N=Nc1ccccc1O (stereo unspecified)	.	1.7%	?	?	7.6%
CCOC(=O)Nc1ccc(S(=O)(=O)Nc2nccc(C)n2)cc1	25.8%[59 µM]	29.5%	17.9%	-5.7%	.
CC1=C/C(=C(/c2ccc(O)c(C)c2)c2ccccc2S(=O)(=O)O)C=CC1=O	-15.2%[12.7 µM]	?	-19.9%	50.1µM*	25.5%
O=C(/C=C/c1ccccc1)NC(=S)NNC(=O)Cc1cccs1	?	19.1%	5.0%	10.8%	17.2%
N#CCCN1CCN(S(=O)(=O)c2ccc(S(=O)(=O)NC3CCCC3)cc2)CC1	35.5µM*	35.9%	-5.6%	7.0%	0.9%
CC(=O)Nc1ccc(S(=O)(=O)N2CCN(Cc3ccccc3[N+](=O)[O-])CC2)cc1	?	11.5%	-28.5%	-32.3%	-0.5%
Cc1ccc(S(=O)(=O)N2CCOCC2)cc1NC(=O)COC(=O)CCC(=O)c1ccc(F)cc1	-29.2%	15.9%	-22.8%	8.3%	6.3%
O=C1CSC(=S)N1c1ccc(F)cc1	?	.	.	-28.9%	.
Cc1ccc(/C=C/C(=O)OCC(=O)NC(C)C)o1	44.7µM*	6.0%	-9.2%	0.3%	0.0%
COc1ccc(-c2c(C)nn3c(C(F)(F)F)cc(-c4ccc(C)cc4)nc23)cc1	?	-2.7%	-30.2%	-29.5%	11.8%
Cc1nn(-c2ccccc2)c(N)c1Sc1ccccc1[N+](=O)[O-]	18.8%[59 µM]	-20.7%	?	?	4.2%
Cc1ccc(NS(=O)(=O)c2cc(OCC(N)=O)c(C)cc2Cl)cc1	-0.1%[59 µM]	23.6%	-4.5%	-1.2%	18.5%
